The nature of assay [1]: Caspase-3/7 induction in HepG2 cells by small molecules, qHTS assay (AID 1346978). Also: nearly all actives have a fitted effect of over 15% in size. Also: potency is read from the fitted curve at half-maximal effect. In outline: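 Caspase-3/7 induction was measured by Caspase-Glo 3/7 luminescence (30 min, room temperature) after a 17 hr compound exposure of wild-type HepG2 cells seeded at 2,000 per well and pre-incubated 5 hr.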
For orientation: Quantitative high-throughput screening tests each substance at several concentrations.

Assay [2] is described as follows: Caspase-3/7 induction in CHO-K1 cells by small molecules, qHTS assay (AID 1346980). Also: nearly all actives have a fitted effect of over 15% in size. The procedure, abridged:
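Luminescent Caspase-Glo 3/7 read (30min, room temperature) quantified apoptosis induction. Cells were wild-type CHO-K1, treated with compound for 17hr at 37 C and 5% CO2.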

Assay [3] in a line: Caspase-3/7 induction in HepG2 cells by small molecules, qHTS cell viability counter screen (AID 1346981). Also: nearly all actives have a fitted effect of over 30% in size. Also: potency is read from the fitted curve at half-maximal effect. The procedure, abridged: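 Wild-type HepG2 cells (2,000/well) were allowed to settle for 5 hr at 37 C, 5% CO2, then dosed with compounds in DMSO by pin transfer. After 16 hr at 37 C, CellTiter-Fluor was added and fluorescence read 1 hr later.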
Assay [4] deals with Cytochrome P450 2D6 (Homo sapiens) (UniProt P10635). As to the kind of experiment: Cytochrome P450 Family 2 Subfamily D Member 6 (CYP2D6) small molecule antagonists: luciferase reporter qHTS assay (AID 1671196). Also: nearly all actives have a fitted effect of over 50% in size. Also: potency is read from the fitted curve at half-maximal effect. As to activity change, negative = inhibition: series mostly up to about 120 µM. The procedure, abridged:
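CYP2D6 enzyme–substrate mix was held with compound for 10 min at room temperature, then NADPH regeneration solution was added and the reaction ran 1 h at room temperature. Luciferin product was detected by luminescence after 20 min with detection reagent.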
A general note: In a reporter assay the amount or activity of a reporter protein is the signal.

In assay [5] the target is Cytochrome P450 2C19 (Homo sapiens) (UniProt P33261). As to the kind of experiment: Cytochrome P450 Family 2 Subfamily C Member 19 (CYP2C19) small molecule antagonists: luciferase reporter qHTS assay (AID 1671197). Also: nearly all actives have a fitted effect of over 65% in size. Also: potency is read from the fitted curve at half-maximal effect. As to activity change, negative = inhibition: series mostly up to about 120 µM. The procedure, abridged: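 P450-Glo CYP2C19 screening system; proluciferin substrate; DMSO compound stocks; 10 min RT preincubation; NADPH regeneration, 1 h at 37C; luciferin detection reagent, 20 min RT; luminescence as RLU.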
Cytochrome P450 2C19 (Homo sapiens), sequence (P33261 whole entry, looked up): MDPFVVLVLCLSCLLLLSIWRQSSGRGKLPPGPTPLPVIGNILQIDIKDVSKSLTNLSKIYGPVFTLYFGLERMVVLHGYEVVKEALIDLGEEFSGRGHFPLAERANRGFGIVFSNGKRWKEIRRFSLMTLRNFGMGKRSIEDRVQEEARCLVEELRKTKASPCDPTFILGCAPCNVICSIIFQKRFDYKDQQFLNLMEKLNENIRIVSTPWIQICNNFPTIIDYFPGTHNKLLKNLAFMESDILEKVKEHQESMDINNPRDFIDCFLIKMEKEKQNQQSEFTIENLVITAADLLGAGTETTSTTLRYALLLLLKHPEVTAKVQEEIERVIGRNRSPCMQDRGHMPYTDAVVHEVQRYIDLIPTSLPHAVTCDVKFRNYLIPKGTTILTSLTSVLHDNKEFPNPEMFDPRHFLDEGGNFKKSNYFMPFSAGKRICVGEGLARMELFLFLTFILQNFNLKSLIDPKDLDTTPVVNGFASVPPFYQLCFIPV

For assay [6], the target named is Cytochrome P450 2C9 (Homo sapiens) (UniProt P11712). As to the kind of experiment: Cytochrome P450 Family 2 Subfamily C Member 9 (CYP2C9) small molecule antagonists: luciferase reporter qHTS assay (AID 1671198). Also: nearly all actives have a fitted effect of over 50% in size. Also: potency is read from the fitted curve at half-maximal effect. As to activity change, negative = inhibition: series mostly up to about 120 µM. The procedure, abridged:
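Enzyme-substrate mix preincubated with compound 10 min at room temperature; reaction started with NADPH regeneration solution, 1 h 37C. Luminescent luciferin product read after 20 min detection reagent.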

For assay [7], the target named is Cytochrome P450 1A2 (Homo sapiens) (UniProt P05177). The assay is described as follows: Cytochrome P450 Family 1 Subfamily A Member 2 (CYP1A2) small molecule antagonists: luciferase reporter qHTS assay (AID 1671199). Also: nearly all actives have a fitted effect of over 50% in size. Also: potency is read from the fitted curve at half-maximal effect. As to activity change, negative = inhibition: series mostly up to about 120 µM. In outline:
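Human CYP1A2 activity measured with a P450-Glo proluciferin substrate; compounds in DMSO preincubated 10 min at room temperature with enzyme-substrate mix, then NADPH regeneration system added for 1 h. Luciferin detection reagent, 20 min, luminescence read.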

Assay [8] addresses Voltage-gated inwardly rectifying potassium channel KCNH2 (Homo sapiens) (UniProt Q12809). The assay is described as follows: Human Ether-a-go-go-Related Gene (hERG) channel small molecule antagonists: fluorescence cell-based qHTS assay (AID 1671200).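 Also: hERG-expressing U2OS cells given a thallium stimulus after FluxOR II dye loading; series mostly up to about 77 µM; nearly all actives have a fitted effect of over 50% in size.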 In outline: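 hERG-U2OS cells plated overnight at 37 C, loaded with FluxOR II dye 1 h at RT in dark; after 10 min, thallium stimulus added. Fluorescence (480/540 nm) read kinetically for 2 min at 1 s intervals.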
A general note: hERG is a cardiac potassium channel; its block is linked to QT prolongation.

Assay [9] in a line: Caspase-3/7 induction in CHO-K1 cells by small molecules, qHTS cell viability counter screen (AID 1346979). Also: nearly all actives have a fitted effect of over 35% in size. Also: potency is read from the fitted curve at half-maximal effect. The procedure, abridged:
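Wild-type CHO-K1 cells (1,500/well) treated with compound after 5 h plating; after 16 h at 37C, viability read as CellTiter-Fluor fluorescence following 1 h reagent incubation, in the same wells as the caspase read.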

Assay [10] deals with Nuclear receptor subfamily 1 group I member 2 (Homo sapiens) (UniProt O75469). As to the kind of experiment: Human pregnane X receptor (PXR) small molecule agonists, qHTS assay (AID 1346982). Also: nearly all actives have a fitted effect of over 35% in size. Also: potency is read from the fitted curve at half-maximal effect. In outline:
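PXR-Luc HepG2 cells (CYP3A4 promoter-driven luciferase) were seeded in medium with 5% charcoal-stripped FBS, left 5 hr at 37 C, then exposed to compounds in DMSO for 24 hr. Luminescence was read after ONE-Glo addition.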

Assay [11] has as its target Acetylcholinesterase (Homo sapiens) (UniProt P22303). The assay is described as follows: Acetylcholinesterase (AChE) small molecule antagonists: colormetric cell-based qHTS assay (AID 1347395; calls by dose curve; also: nearly all actives have a fitted effect of over 30% in size; also: potency is read from the fitted curve at half-maximal effect). The procedure, abridged:
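SH-SY5Y cells attached overnight, exposed to compound 30 min at 37 C, then given DTNB/acetylthiocholine; after 90 min at 37 C, colorimetric thiocholine read gives cellular AChE activity.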

Assay [12] shares this target. The assay is described as follows: Acetylcholinesterase (AChE) small molecule antagonists: enzyme-based qHTS assay (AID 1347397; calls by dose curve; also: nearly all actives have a fitted effect of over 55% in size; also: potency is read from the fitted curve at half-maximal effect). The conditions noted are these: Potency: AChE enzyme activity inhibition. In outline: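 Absorbance-based detection of thiocholine with DTNB served as the read-out. Recombinant human AChE was exposed to compound for 30 min at RT before a 10 min RT incubation with acetylthiocholine.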

Assay [13] shares this target. As to the kind of experiment: Acetylcholinesterase (AChE) small molecule antagonists: fluorescence cell-based qHTS assay (AID 1347398; calls by dose curve; also: nearly all actives have a fitted effect of over 50% in size; also: potency is read from the fitted curve at half-maximal effect). Conditions: Potency: AChE activity. In outline:
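Fluorimetric cell-based assay: intact SH-SY5Y cells, 30 min compound preincubation at 37 C, acetylthiocholine substrate with thiol probe Thiolite Green, 40 min RT development, fluorescence 490/520 nm.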

Assay [14] has the same target. As to the kind of experiment: Acetylcholinesterase (AChE) small molecule antagonists: enzyme-based qHTS assay with human liver microsomes (AID 1347399; calls by dose curve; also: nearly all actives have a fitted effect of over 60% in size). The conditions noted are these: Potency: qHTS inhibition. The procedure, abridged:
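Recombinant human AChE (50 mU/mL in the enzyme mix) and human liver microsomes (0.25 mg/mL final) were preincubated with compound and NADPH (0.25 mg/mL final) for 30 min at 37 C. Acetylthiocholine/DTNB was then added; thiocholine was read colorimetrically after 10 min at room temperature.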

Assay [15] concerns the target Cytochrome P450 3A4 (Homo sapiens) (UniProt P08684). As to the kind of experiment: Cytochrome P450 Family 3 Subfamily A Member 4 (CYP3A4) small molecule antagonists: luciferase reporter qHTS assay (AID 1671201). Also: nearly all actives have a fitted effect of over 50% in size. Also: potency is read from the fitted curve at half-maximal effect. As to activity change, negative = inhibition: series mostly up to about 120 µM. The procedure, abridged:
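P450-Glo CYP3A4 luminescent assay: compounds preincubated 10 min at room temperature with enzyme and proluciferin substrate, NADPH regeneration added, 1 h room-temperature reaction, stopped with luciferin detection reagent; luminescence read after 20 min. Ketoconazole positive control.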

Values joined by “and” are separate entries in the source; they are usually repeats but may differ in a detail not shown here. Equal values may be shown once. Records with an inconclusive call do not appear. Where a structure was tested more than once in an assay, its records may differ in their call. Active and inactive are the calls of the source. Unless noted, calls follow the shape of the dose curve; as a rule, active = well fitted curve in the direction sought with a large enough effect in the repeat runs; inconclusive = weak or mixed curves; inactive = no such curve, though single readings can be large; an effect the other way counts as inactive or inconclusive.

The text below walks through data of PubChem BioAssay (Tox21).
% is scaled to controls: 0 for no effect and ±100 for the full control effect.

Acetylcholinesterase (Homo sapiens), sequence (P22303 whole entry, looked up): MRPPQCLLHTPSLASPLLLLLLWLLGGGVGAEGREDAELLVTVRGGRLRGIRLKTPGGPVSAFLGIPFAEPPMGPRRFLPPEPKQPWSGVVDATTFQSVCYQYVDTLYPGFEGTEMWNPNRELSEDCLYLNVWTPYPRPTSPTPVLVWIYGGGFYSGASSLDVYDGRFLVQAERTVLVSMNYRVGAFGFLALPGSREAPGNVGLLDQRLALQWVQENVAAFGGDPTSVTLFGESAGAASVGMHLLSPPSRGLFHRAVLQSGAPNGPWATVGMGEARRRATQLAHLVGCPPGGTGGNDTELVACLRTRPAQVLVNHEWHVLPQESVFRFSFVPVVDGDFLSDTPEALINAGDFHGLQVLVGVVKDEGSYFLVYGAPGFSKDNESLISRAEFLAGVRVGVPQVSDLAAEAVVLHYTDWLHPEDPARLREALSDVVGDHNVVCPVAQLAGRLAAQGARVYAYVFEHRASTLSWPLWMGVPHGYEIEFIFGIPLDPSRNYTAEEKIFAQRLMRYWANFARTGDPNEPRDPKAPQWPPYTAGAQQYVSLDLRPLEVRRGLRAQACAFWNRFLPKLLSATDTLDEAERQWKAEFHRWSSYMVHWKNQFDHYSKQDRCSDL
Cytochrome P450 1A2 (Homo sapiens), sequence (P05177 whole entry, looked up): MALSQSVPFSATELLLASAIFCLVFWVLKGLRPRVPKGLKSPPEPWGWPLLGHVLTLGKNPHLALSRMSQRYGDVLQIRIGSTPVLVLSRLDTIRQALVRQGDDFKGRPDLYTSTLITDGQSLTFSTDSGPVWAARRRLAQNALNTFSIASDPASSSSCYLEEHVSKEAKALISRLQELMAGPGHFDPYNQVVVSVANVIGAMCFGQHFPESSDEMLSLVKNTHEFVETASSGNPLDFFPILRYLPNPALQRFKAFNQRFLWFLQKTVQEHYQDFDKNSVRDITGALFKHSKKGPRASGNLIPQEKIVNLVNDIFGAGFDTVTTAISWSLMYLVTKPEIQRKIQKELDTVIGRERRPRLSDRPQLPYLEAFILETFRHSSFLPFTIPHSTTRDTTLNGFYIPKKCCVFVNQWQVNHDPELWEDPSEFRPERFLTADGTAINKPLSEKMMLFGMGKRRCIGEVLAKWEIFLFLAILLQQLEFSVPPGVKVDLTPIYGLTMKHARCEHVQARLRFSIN
Nuclear receptor subfamily 1 group I member 2 (Homo sapiens), sequence (O75469 whole entry, looked up): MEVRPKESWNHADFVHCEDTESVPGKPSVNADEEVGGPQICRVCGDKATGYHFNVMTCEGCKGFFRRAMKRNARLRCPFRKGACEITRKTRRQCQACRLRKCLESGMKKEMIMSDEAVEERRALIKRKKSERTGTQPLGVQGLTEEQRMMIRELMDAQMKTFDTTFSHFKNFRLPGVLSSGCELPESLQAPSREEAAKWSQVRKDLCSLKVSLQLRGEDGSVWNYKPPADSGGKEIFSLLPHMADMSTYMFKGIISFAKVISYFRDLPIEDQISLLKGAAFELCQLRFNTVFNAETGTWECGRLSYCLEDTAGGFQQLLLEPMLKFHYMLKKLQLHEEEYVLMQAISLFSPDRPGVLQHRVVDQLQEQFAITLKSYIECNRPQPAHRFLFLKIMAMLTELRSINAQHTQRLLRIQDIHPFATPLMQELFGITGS
Voltage-gated inwardly rectifying potassium channel KCNH2 (Homo sapiens), sequence (Q12809 whole entry, looked up): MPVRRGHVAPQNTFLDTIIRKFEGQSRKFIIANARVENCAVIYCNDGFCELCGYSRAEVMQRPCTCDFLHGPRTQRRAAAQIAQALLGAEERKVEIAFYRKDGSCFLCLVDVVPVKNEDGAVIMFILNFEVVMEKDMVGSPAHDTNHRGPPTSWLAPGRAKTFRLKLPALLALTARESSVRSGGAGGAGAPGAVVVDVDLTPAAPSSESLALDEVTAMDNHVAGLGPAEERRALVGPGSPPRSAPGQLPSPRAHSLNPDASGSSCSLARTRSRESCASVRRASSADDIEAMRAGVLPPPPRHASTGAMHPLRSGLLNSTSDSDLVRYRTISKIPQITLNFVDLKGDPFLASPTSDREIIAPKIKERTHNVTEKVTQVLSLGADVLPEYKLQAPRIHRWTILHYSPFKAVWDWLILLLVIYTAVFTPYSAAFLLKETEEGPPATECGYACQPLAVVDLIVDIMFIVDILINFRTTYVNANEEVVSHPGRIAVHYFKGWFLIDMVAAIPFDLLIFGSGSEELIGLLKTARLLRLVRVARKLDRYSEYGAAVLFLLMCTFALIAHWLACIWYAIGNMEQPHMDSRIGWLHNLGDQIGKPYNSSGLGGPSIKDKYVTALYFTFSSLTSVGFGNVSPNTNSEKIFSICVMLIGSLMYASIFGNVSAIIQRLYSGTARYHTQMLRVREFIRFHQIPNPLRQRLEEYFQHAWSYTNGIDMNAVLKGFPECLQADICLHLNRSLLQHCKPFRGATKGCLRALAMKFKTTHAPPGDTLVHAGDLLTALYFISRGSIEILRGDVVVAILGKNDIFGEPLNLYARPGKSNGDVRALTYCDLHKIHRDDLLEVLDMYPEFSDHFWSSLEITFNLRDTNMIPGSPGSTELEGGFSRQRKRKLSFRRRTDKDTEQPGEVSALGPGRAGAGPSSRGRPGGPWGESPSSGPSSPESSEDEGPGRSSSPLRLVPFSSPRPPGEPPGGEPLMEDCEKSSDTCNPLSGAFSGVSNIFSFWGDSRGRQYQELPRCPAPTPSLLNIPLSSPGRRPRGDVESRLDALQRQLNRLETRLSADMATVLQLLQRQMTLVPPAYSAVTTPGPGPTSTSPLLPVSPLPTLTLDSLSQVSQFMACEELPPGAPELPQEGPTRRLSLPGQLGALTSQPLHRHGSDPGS
Cytochrome P450 2D6 (Homo sapiens), sequence (P10635 whole entry, looked up): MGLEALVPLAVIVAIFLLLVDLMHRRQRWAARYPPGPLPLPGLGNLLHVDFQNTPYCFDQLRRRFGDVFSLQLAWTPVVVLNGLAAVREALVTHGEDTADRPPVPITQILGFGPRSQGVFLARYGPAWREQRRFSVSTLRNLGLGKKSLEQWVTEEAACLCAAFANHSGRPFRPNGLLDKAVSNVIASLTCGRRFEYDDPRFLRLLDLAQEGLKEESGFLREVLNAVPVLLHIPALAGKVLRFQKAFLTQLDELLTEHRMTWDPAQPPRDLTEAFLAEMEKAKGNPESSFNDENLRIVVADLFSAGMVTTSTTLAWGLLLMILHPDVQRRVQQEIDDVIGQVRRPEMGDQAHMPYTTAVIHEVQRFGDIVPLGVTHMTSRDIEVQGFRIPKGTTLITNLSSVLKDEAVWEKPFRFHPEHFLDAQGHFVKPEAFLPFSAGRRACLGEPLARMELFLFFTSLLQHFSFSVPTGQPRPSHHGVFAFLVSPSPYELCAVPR
Cytochrome P450 3A4 (Homo sapiens), sequence (P08684 whole entry, looked up): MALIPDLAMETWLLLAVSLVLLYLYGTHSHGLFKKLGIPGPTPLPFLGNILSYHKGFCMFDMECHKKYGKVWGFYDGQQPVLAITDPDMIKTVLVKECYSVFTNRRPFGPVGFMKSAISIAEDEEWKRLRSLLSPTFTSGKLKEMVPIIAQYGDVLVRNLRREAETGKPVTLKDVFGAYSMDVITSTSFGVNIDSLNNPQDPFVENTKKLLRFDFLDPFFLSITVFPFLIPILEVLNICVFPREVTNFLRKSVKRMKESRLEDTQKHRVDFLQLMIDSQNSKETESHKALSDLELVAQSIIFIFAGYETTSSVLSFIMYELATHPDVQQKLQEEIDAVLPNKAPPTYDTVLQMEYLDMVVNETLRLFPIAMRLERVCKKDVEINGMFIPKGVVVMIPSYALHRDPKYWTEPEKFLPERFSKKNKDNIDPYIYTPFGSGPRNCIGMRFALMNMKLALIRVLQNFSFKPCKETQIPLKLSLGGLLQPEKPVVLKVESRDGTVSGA
Cytochrome P450 2C9 (Homo sapiens), sequence (P11712 whole entry, looked up): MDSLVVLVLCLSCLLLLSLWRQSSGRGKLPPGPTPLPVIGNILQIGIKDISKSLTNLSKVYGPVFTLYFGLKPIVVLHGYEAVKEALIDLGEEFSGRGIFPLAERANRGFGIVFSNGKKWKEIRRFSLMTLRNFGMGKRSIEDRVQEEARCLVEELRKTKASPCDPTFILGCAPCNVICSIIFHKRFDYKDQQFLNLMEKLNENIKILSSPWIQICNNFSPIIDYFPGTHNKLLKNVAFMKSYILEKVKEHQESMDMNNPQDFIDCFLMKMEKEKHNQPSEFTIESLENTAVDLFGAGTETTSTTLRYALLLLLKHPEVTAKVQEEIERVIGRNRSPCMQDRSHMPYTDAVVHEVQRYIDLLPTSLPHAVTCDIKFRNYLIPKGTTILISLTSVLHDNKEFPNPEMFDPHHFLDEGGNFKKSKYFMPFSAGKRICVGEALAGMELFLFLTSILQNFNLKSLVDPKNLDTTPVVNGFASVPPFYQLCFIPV

In the case of `Cc1cc(Cl)ccc1N=CN(C)C`, the Potency entry in [1], in assay [2], in [3], in assay [6] and in assay [8] was “inactive” throughout. Moreover, the Potency was 35.6 µM (active) in assay [4]; 79.6 µM (active) and inactive in [5]; 22.4 µM (active) and 28.3 µM (active) in [7].
As for `CCOS(=O)(=O)OCC`, the Potency entry in assay [1], in assay [9], in [2], in [3], in assay [10] and in [12] was “inactive” in each case. The Potency entry in assay [13], in [14], in [4] and in [8] was “inactive” each time. Also, the Potency in assay [11] is 5.03 µM (active) and inactive; in assay [5], 79.8 µM (active) and inactive; in [6], 71.1 µM (active) and inactive; in [7], 35.6 µM (active) and inactive.
As for `Oc1ccc(Cl)cc1Cl`, the Potency entry in [1], in [2], in [3], in assay [10], in assay [11] and in assay [12] was “inactive” in each case. Also, the Potency result in assay [13], in assay [14], in assay [4], in [6], in assay [8] and in assay [15] was “inactive” each time. The Potency in assay [5] is 70.5 µM (active) and inactive; in assay [7], 35.3 µM (active) and 39.9 µM (active).
For `S=c1[nH]c2ccccc2[nH]1`, the Potency result in assay [1], in [2], in assay [3], in [11], in assay [14] and in [4] was “inactive” throughout. Further, the Potency result in assay [6] and in assay [8] was “inactive” each time. Also, the Potency was 13.7 µM (active) and inactive in [9]; 68.7 µM (active) in assay [10]; 35.7 µM (active) and inactive in assay [12]; 10.1 µM (active) and inactive in [13]; 39.9 µM (active) in assay [5]; 35.7 µM (active) and 35.6 µM (active) in [7]. Further, the Potency in assay [15] was 5.65 µM (active) and 7.96 µM (active).
Consider `CC(C)CON=O`, for which the Potency entry in [1], in [9], in assay [2], in assay [3], in [10] and in assay [11] was “inactive” throughout. Besides, the Potency result in assay [12], in assay [13], in assay [14], in assay [5], in assay [6] and in assay [8] was “inactive” throughout. Also, in assay [4], the activity change, negative = inhibition was 2.15% [at 23.6 µM] (inactive).
With `CNC(=O)CSP(=S)(OC)OC`, the Potency entry in assay [1], in [2], in [3], in [11], in assay [12] and in [13] was “inactive” in each case. Besides, the Potency entry in assay [14] and in assay [8] was “inactive” each time. Further, the Potency was 14.1 µM (active) and inactive in [9]; 62.8 µM (active) and inactive in assay [10]; “inactive and 35.5 µM (active)” in assay [4]; 10.3 µM (active) and 20 µM (active) in assay [5]; 36.6 µM (active) and 20 µM (active) in assay [6].
On to `CC(C)COC(=O)c1ccccc1C(=O)OCC(C)C`, for which the Potency result in assay [1], in assay [9], in assay [2], in assay [3], in assay [10] and in assay [11] was “inactive” each time. Further, the Potency entry in assay [12], in assay [13], in [14], in assay [4] and in assay [15] was “inactive” in each case. Further, the Potency was 10 µM (active) and 11.2 µM (active) in assay [5]; 28.3 µM (active) and 11.2 µM (active) in assay [6]; 12.6 µM (active) and 8.94 µM (active) in assay [7].
On to `C=CC(Cl)CCl` (stereo not drawn), for which the Potency result in assay [1], in [9], in [2], in assay [3], in assay [10] and in [11] was “inactive” throughout. In addition, the Potency result in assay [12], in assay [13], in assay [14], in assay [4] and in [8] was “inactive” in each case. Also, the Potency in assay [5] is 40.7 µM (active) and inactive.
On to `COc1ccc(O)c(C(C)(C)C)c1`, for which the Potency entry in [1], in assay [9], in assay [2], in [3], in assay [10] and in assay [11] was “inactive” each time. Also, the Potency result in [12], in assay [13], in assay [14] and in assay [8] was “inactive” each time. In addition, the Potency in [5] was 7.99 µM (active) and 5.64 µM (active); in assay [6] it was 25.3 µM (active) and 31.7 µM (active); in [7], 39.9 µM (active).
For `CCCCCCCCCc1ccc(O)cc1`, the Potency in assay [1] was 61.8 µM (active) and 27.3 µM (active); in assay [9], 61.8 µM (active) and 54.5 µM (active); in [3], 43.3 µM (active); in assay [10] it was 61.8 µM (active) and 61.1 µM (active); in [5] it was 6.39 µM (active) and 10 µM (active); in [6] it was 20.2 µM (active) and 31.7 µM (active). Moreover, the Potency entry in [7] was “inactive and 39.9 µM (active)”. The Potency result in assay [11], in [13], in [14], in [4] and in [8] was “inactive” throughout.
